An excerpt weighted towards active compounds, which were near 6.8% of everything screened.
T cruzi growth-1 = T. cruzi intracellular proliferation inhibitors, primary screen, cell-based, beta-gal Tulahuen parasites, NIH3T3 host, luminescence | T. cruzi beta-gal in NIH3T3, GalScreen luminescence, 90 h | inhibition, % at 8.34 µM | 5.9% of 77,000 active | AID 624255, 2012;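 active means mean inhibition above about 93%, with at least 55% of replicates each passing it, limit read from the data, passing the limit was not always enough; inconclusive means only one of those two conditions holds; inactive means neither condition holds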
Pf Dd2 inh = P. falciparum Dd2 growth inhibitors, primary screen, SYBR Green fluorescence, single dose replicates; 2.3% of 94,000 active; AID 1159554, 2015; activity change, % at 10 µM; 72 h; active compounds read low; in the data active means activity change below about -80%; inconclusive means no clear call, values can overlap the other calls
C diff growth = C. difficile growth inhibitors, primary screen, HTS | 0.25% of 86,000 active | growth activity, negative = inhibition, % at 16 µg/mL (by protocol) | Clostridium difficile clinical isolate growth, OD600, 24 h; active compounds read low;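 active means mean growth activity at or below -80% and every replicate also at or below -80%; inconclusive means mean at or below -80% but some replicate above -80%; inactive means mean growth activity above -80%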;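 further: 0% = DMSO wells and -100% = levofloxacin 16 µg/mL wells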
T cruzi growth-2 = T. cruzi intracellular proliferation inhibitors, confirmation, cell-based, NIH3T3 host, beta-gal parasite, luminescence, cherry-pick | shares compounds with T cruzi growth-1 | inhibition, % at 8.35 µM | T. cruzi beta-gal in NIH3T3, GalScreen luminescence, 90 h | 72% of 5,600 active | AID 651739, 2012;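 active means mean replicate inhibition above about 95% and at least 55% of replicates individually reaching it, limit read from the data; inconclusive means only one of the two criteria is met; inactive means neither criterion is met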
T cruzi growth-3 = inhibitors of intracellular T. cruzi replication, confirmation, NIH3T3 host cells, beta-gal parasites, cherry-pick, set 2. T. cruzi beta-gal in NIH3T3, GalScreen luminescence, 90 h. AID 651740, 2012. shares compounds with T cruzi growth-1. inhibition, % at 2.09 µM. 21% of 5,600 active;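 active means mean inhibition above about 95%, with at least 55% of replicates also reaching it, limit read from the data; inconclusive means meets just one of the two conditions; inactive means meets neither condition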;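 further: plate controls were neutral control median for no effect and positive control median for full effect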
NIH3T3 tox = cytotoxicity in mouse NIH/3T3 fibroblasts, confirmation, cytotoxicity control for T. cruzi proliferation inhibitor project, cell-based, cherry-pick, single point. 14% of 5,600 active. NIH/3T3 viability, CellTiter-Glo ATP luminescence, 90 h. AID 651742, 2012. shares compounds with T cruzi growth-1. cytotoxicity (signal decrease), % at 8.35 µM;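 active means mean signal decrease across replicates above about 35% based on untreated-well scatter, with enough replicates individually passing, limit read from the data; inconclusive means no rule stated though some were filed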;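 further: 0% = median of neutral control wells and 100% = median of positive control wells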
NIH3T3 tox 2 = NIH/3T3 fibroblast cytotoxicity, confirmation, cytotoxicity control, cell-based, cherry-pick, single point, set 2; shares compounds with T cruzi growth-1; 56% of 5,600 active; AID 651744, 2012; NIH/3T3 viability, CellTiter-Glo ATP luminescence, 90 h; inhibition, % at 24.9 µM;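 active means mean loss of cell viability signal at or above a set limit, and enough replicates individually reaching it; inconclusive means meets only the mean limit or only the replicate share; inactive means meets neither condition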;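 further: 0% = median of neutral control wells and 100% = median of positive control wells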
Numbers without * were called inactive; ? = inconclusive; . = not tested or not shown.

SMILES | T cruzi growth-1 | Pf Dd2 inh | C diff growth | T cruzi growth-2 | T cruzi growth-3 | NIH3T3 tox | NIH3T3 tox 2
C[C@H]1CN([C@@H](C)CO)C(=O)c2cccc(NC(=O)c3cnccn3)c2O[C@H]1CN(C)Cc1ccc(C(=O)Nc2ccccc2N)cc1 | . | -30 | 10 | . | . | . | .
CNC[C@H]1Oc2ncc(C#CC3CCCC3)cc2C(=O)N([C@H](C)CO)C[C@H]1C | 26 | -53 | 5 | . | . | . | .
C[C@H]1CN([C@@H](C)CO)C(=O)c2cccc(NC(=O)Nc3ccc(C(F)(F)F)cc3)c2O[C@@H]1CN(C)Cc1ccc(C(F)(F)F)cc1 | 59 | 11 | 27 | . | . | . | .
Cc1ccc(S(=O)(=O)N(C)C[C@@H]2OCCCC[C@H](C)Oc3ccc(NS(=O)(=O)c4ccc(Cl)cc4)cc3C(=O)N([C@@H](C)CO)C[C@@H]2C)cc1 | 118* | -41 | 3 | 104* | 115* | -5 | -18
C[C@@H]1CCCCO[C@@H](CN(C)C(=O)Nc2ccc(C(F)(F)F)cc2)[C@@H](C)CN([C@H](C)CO)C(=O)c2cc(NC(=O)C3CCCCC3)ccc2O1 | 101* | -69 | -3 | 107* | 76 | 14 | -5
C[C@H]1CN([C@@H](C)CO)C(=O)c2cc(C#CCc3ccccc3)cnc2O[C@H]1CN(C)C(=O)Cc1cccnc1 | 71 | -9 | 1 | . | . | . | .
C[C@H]1CCCCO[C@@H](CN(C)C(=O)c2ccccc2)[C@@H](C)CN([C@@H](C)CO)C(=O)c2cc(NC(=O)c3ccccc3)ccc2O1 | 8 | -67 | 6 | . | . | . | .
CCS(=O)(=O)N1CCCCN2[C@H](C1)[C@@H](c1ccc(C#Cc3ccccn3)cc1)[C@@H]2CO | 95 | 26 | -9 | . | . | . | .
CCC(=O)Nc1ccc2c(c1)OC[C@@H](C)N(C(=O)CC)C[C@@H](C)[C@@H](OC)CN(C)C2=O | 44 | . | . | . | . | . | .
C[C@@H]1CCCCO[C@@H](CN(C)S(=O)(=O)c2ccccc2)[C@@H](C)CN([C@H](C)CO)C(=O)c2cc(NS(=O)(=O)c3ccc(Cl)cc3)ccc2O1 | 63 | -34 | -5 | . | . | . | .
Cc1ccccc1-c1cnc2c(c1)C(=O)N([C@H](C)CO)C[C@H](C)[C@@H](CN(C)CC1CCCC1)O2 | 47 | -26 | 0 | . | . | . | .
C[C@@H]1CN([C@H](C)CO)C(=O)c2c(c3ccccc3n2C)-c2ccccc2CO[C@@H]1CN(C)S(C)(=O)=O | 13 | 17 | . | . | . | . | .
Cc1ccc(S(=O)(=O)Nc2ccc3c(c2)C(=O)N([C@H](C)CO)C[C@@H](C)[C@H](CN(C)S(=O)(=O)c2ccc(C)cc2)OCCCC[C@H](C)O3)cc1 | 91 | -64 | . | . | . | . | .
COc1ccc2c3c(n(C)c2c1)[C@@H](CO)NCC31CN(CC2CC2)C1 | . | -72 | 2 | . | . | . | .
Cc1noc(C)c1S(=O)(=O)Nc1ccc2c(c1)C(=O)N([C@H](C)CO)C[C@@H](C)[C@@H](CN(C)Cc1ccc(C(=O)O)cc1)OCCCC[C@H](C)O2 | 22 | -38 | 6 | . | . | . | .
C[C@@H]1CN([C@H](C)CO)C(=O)c2cc(NS(=O)(=O)c3ccc(F)cc3)ccc2O[C@@H](C)CCCCO[C@@H]1CN(C)S(=O)(=O)c1ccc(F)cc1 | 107* | -73 | 4 | 103* | 72 | -13 | 2
Cc1ccc(S(=O)(=O)N(C)C[C@H]2OCCCC[C@H](C)Oc3ccc(NC(=O)Nc4ccccc4)cc3C(=O)N([C@@H](C)CO)C[C@@H]2C)cc1 | 111* | -83* | 6 | 101* | 107* | -24 | 3
Cc1noc(C)c1NC(=O)N(C)C[C@@H]1Oc2cc(C#CCC3CCCC3)ccc2S(=O)(=O)N([C@@H](C)CO)C[C@@H]1C | . | -42 | 17 | . | . | . | .
Cc1noc(C)c1NC(=O)N(C)C[C@H]1Oc2ccc(NC(=O)Nc3ccc4c(c3)OCO4)cc2CC(=O)N([C@H](C)CO)C[C@@H]1C | 14 | 17 | -2 | . | . | . | .
O=C([C@H]1[C@H](CO)[C@H]2Cn3c(cccc3=O)[C@H]2N1CC1CCCC1)N1CCc2ccccc2C1 | 24 | . | -1 | . | . | . | .
C[C@@H]1CCCCO[C@H](CN(C)C(=O)c2ccccc2)[C@@H](C)CN([C@@H](C)CO)C(=O)c2cc(NC(=O)Nc3ccc(C(F)(F)F)cc3)ccc2O1 | ? | -92* | 2 | 107* | 110* | -5 | -9
Cc1ccc(S(=O)(=O)N[C@H]2CC[C@@H](CC(=O)N3CCN(c4ccccc4)CC3)O[C@@H]2CO)cc1 | 20 | 3 | -2 | . | . | . | .
C[C@@H]1CCCCO[C@@H](CN(C)C(=O)Nc2ccc(C(F)(F)F)cc2)[C@@H](C)CN([C@H](C)CO)C(=O)c2cc(NS(C)(=O)=O)ccc2O1 | 19 | 10 | 5 | . | . | . | .
CC(C)C(=O)Nc1ccc2c(c1)C(=O)N(C)[C@@H]1CC[C@H](CC(=O)N[C@H](C)c3ccccc3)O[C@H]1CO2 | -31 | 10 | -8 | . | . | . | .
COCCNC(=O)C[C@@H]1C[C@H]2c3cc(NC(=O)CC4CC4)ccc3O[C@H]2[C@H](CO)O1 | 5 | 26 | 0 | . | . | . | .
SMILES | T cruzi growth-1 | Pf Dd2 inh | C diff growth | T cruzi growth-2 | T cruzi growth-3 | NIH3T3 tox | NIH3T3 tox 2
O=C(Nc1ccc(C(F)(F)F)cc1)Nc1ccc2c(c1)[C@H]1C[C@@H](CC(=O)N3CCc4ccccc4C3)O[C@H](CO)[C@H]1O2 | ? | -49 | 12 | 89 | 112* | 31 | 40*
C[C@H]1CN([C@@H](C)CO)S(=O)(=O)c2ccc(Br)cc2O[C@H]1CN(C)Cc1ccccc1F | . | -4 | 0 | . | . | . | .
Cc1ccccc1S(=O)(=O)N1CCCCN2[C@H](C1)[C@H](c1ccc(-c3cncnc3)cc1)[C@@H]2CO | 102* | -1 | 11 | 100* | 19 | 12 | 24
CC(C)CC#Cc1ccc2c(c1)O[C@@H](CN(C)C(=O)c1ccccc1)[C@@H](C)CN([C@@H](C)CO)S2(=O)=O | 120* | -70 | 15 | 102* | 88 | 27 | 103*
COc1ccc(S(=O)(=O)N(C)C[C@H]2OCCCC[C@H](C)Oc3ccc(NS(C)(=O)=O)cc3C(=O)N([C@@H](C)CO)C[C@H]2C)cc1 | -42 | -12 | 6 | . | . | . | .
C[C@@H]1CCCCO[C@@H](CN(C)C(=O)Nc2ccc3c(c2)OCO3)[C@H](C)CN([C@@H](C)CO)C(=O)c2cc(NC(=O)C3CCCCC3)ccc2O1 | 16 | -25 | 0 | . | . | . | .
CC(C)NC(=O)N(C)C[C@H]1Oc2ncc(C#CCc3ccccc3)cc2C(=O)N([C@@H](C)CO)C[C@@H]1C | 54 | -57 | 4 | . | . | . | .
C[C@@H]1CCCCO[C@@H](CN(C)C(=O)c2ccccc2)[C@@H](C)CN([C@H](C)CO)C(=O)c2cc(NC(=O)Nc3ccc(C(F)(F)F)cc3)ccc2O1 | 117 | 2 | -10 | . | . | . | .
CCCNC(=O)N(C)C[C@@H]1Oc2cc(-c3ccncc3)ccc2S(=O)(=O)N([C@@H](C)CO)C[C@H]1C | 111* | 38 | -4 | 97* | 85 | 2 | 10
O=C(Nc1cccc(F)c1)N[C@H]1CC[C@@H](CCn2cc(Cc3ccccc3)nn2)O[C@@H]1CO | -93 | 1 | -5 | . | . | . | .

Assay outcomes: PubChem, Broad Institute
